Screens: PubChem, National Center for Advancing Translational Sciences (NCATS)
Shown are actives, neighbours in structure and some others; about 7.7% of the full set was active somewhere.
FMDV inh: blocks foot and mouth disease virus; actives 1.2% (n = 410,000); Potency, µM (top dose mostly 57.9 µM), without a hit: at the highest dose activity change, negative = inhibition, most hits filed as inhibitors; AID 1159524; FMDV antiviral cell-based qHTS; calls by dose curve; tested in HEK293T cells; note: read-out not given here; potency is the fitted concentration of half-maximal effect; nearly all actives have a fitted effect of over 45% in size
RE007 growth inh: less growth of the S. pombe RE007 Vpr strain. S. pombe RE007 Vpr strain, BacTiter-Glo ATP luminescence, 24 h. actives 0.21% (n = 360,000). Potency, µM (series often up to 92.2 µM), inactives show at the highest dose activity change, negative = less growth, hits mostly inhibitors; active = well fitted falling curve with a large enough effect; inconclusive = small, poorly fitted or top-dose-only effect; inactive = no such curve, though single readings can be large or run the other way; note: potency is the fitted concentration of half-maximal effect; nearly all actives have a fitted effect of over 50% in size
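Fission yeast RE007 carrying one integrated HIV-1 vpr copy, seeded at OD 0.01 in PMG+AL medium with 23 nL pinned compound. Grown 24 h at 30 degrees; viability read by BacTiter-Glo luminescence after 5 min.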
FBPA Giardia inh: Giardia lamblia aldolase inhibition; Potency, µM (doses to about 59.6 µM), inactives show at the highest dose activity, negative = inhibition, most hits filed as inhibitors; actives 0.71% (n = 290,000); AID 2451; A8B2U2; purified Giardia FBPA; note: potency is the fitted concentration of half-maximal effect; nearly all actives have a fitted effect of over 55% in size
Target sequence (A8B2U2 whole entry, looked up): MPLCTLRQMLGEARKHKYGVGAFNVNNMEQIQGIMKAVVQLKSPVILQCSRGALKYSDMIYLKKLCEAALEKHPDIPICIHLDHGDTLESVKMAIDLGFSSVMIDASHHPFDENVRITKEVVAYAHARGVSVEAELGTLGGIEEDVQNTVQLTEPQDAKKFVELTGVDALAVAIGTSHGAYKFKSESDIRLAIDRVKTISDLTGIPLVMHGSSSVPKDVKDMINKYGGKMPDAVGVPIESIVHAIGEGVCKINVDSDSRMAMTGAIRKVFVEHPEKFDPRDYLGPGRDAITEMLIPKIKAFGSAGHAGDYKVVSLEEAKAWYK
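Giardia FBPA (40 nM reagent) was preincubated 10 min at RT with compound (up to 57.5 uM final), then substrate plus GAPDH/TPI/NAD/arsenate coupling system with diaphorase/resazurin was added; resorufin fluorescence (525/598 nm) was read after 20 min.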
Sm TGR inh: blocks Schistosoma mansoni thioredoxin glutathione reductase. Q962Y6. purified TGR, DTNB reduction, TNB absorbance 405 nm. Potency, µM (top dose mostly 114 µM), without a hit: top-dose activity change, negative = inhibition, usual class: inhibitors. actives 3% (n = 360,000). AID 485364; note: potency is the fitted concentration of half-maximal effect; nearly all actives have a fitted effect of over 60% in size
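TGR 20 nM + NADPH 100 uM (dispensed conc.), cpd preinc 15 min RT; start with NADPH (500 uM addition) then DTNB (15 mM addition). Kinetic TNB absorbance, 405 nm filter. Four-parameter Hill fit across titration.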
Tb PYK inh: T. brucei pyruvate kinase inhibition | TbPYK enzyme, Kinase-Glo Plus ATP luminescence, 45 min | AID 624173 | Potency, µM (titrated, usually from 76.8 µM), without a hit: top-dose activity, negative = inhibition, actives largely listed as inhibitors | Q57TT1 | actives 0.12% (n = 410,000); note: potency is the fitted concentration of half-maximal effect; nearly all actives have a fitted effect of over 50% in size
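Luminescence from Kinase-Glo Plus, added after a 45-minute room-temperature reaction, served as the end-point read-out. The enzyme and substrate were preincubated with compound before ADP (130 uM final) initiated turnover. Concentration-effect curves came from normalized qHTS data.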
HCMV inh: blocks human cytomegalovirus replication | activity change, negative = inhibition, % at 57.5 µM | HFF cells, HCMV-luciferase reporter, 72 h; stronger effect = lower value | actives 4.5% (n = 410,000); in the data active = activity change below about -60%; inconclusive = no clear call, values can overlap the other calls; inactive = above about -39%
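Compounds were evaluated in HFFs infected with an HCMV luciferase reporter virus (MOI 1 PFU/cell). Luciferase in lysates collected 72 h post infection served as the replication measure.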
Active calls of the source: *. Unless noted, calls come from the whole dose curve; as a rule, active = well fitted curve in the direction sought with a large enough effect; inconclusive = small, poorly fitted or top-dose-only effect, or another doubt; inactive = no such curve, though single readings can be large; an effect the other way counts as inactive or inconclusive. % is set by controls: 0 for no effect and ±100 for the full control effect.

CCN(C(=O)c1c(-c2ccccc2Cl)noc1C)C1CCCCC1 was read as FMDV inh -17.1%, RE007 growth inh 5.4%, FBPA Giardia inh -4.2%, Sm TGR inh -2.1%, Tb PYK inh -1.0% and HCMV inh inconclusive.
Screening COc1ccc2c3n([n+]([O-])c2c1)C(C)CN=C3c1cc(Cl)c(N)c(Cl)c1 (stereo not given) returned HCMV inh 58.3.
For O=C(CCn1cnc2onc(-c3ccc(F)cc3)c2c1=O)Nc1cccc(C(F)(F)F)c1 the results were FMDV inh -18.8%, Sm TGR inh 0.0%, Tb PYK inh -2.9% and HCMV inh -85.8*.
O=c1cc2c(nn1Cc1ccccc1)-c1ccccc1CC2 was read as FMDV inh -16.2%, RE007 growth inh 5.8%, FBPA Giardia inh -0.4%, Sm TGR inh 17.9%, Tb PYK inh 0.8% and HCMV inh -100.3*.
C#CCOCCOCCOCCNc1nc(N2CCN(C(=O)CCCCCCCCCCNC(=O)Cn3cc(CCCCCN)nn3)CC2)nc(N2CCN(C(=O)CCCCCCCCCCNC(=O)[C@H](CO)n3cc(CCCCCN)nn3)CC2)n1 was read as FMDV inh -20.1%, RE007 growth inh 16.6%, Sm TGR inh 39.8µM* and Tb PYK inh -9.8%.
`CCOc1cc(Cl)c(S(=O)(=O)n2ccnc2)cc1Cl` gave FMDV inh -8.7%, Sm TGR inh 0.1%, Tb PYK inh 3.3% and HCMV inh 7.3.
CCOc1ccccc1CNC(=O)Cn1c(-c2ccccc2)cc(C(C)=O)c1C was read as FMDV inh 0.0%, Sm TGR inh 0.5%, Tb PYK inh -4.0% and HCMV inh 10.3.
`O=C(C(=NNc1ccccc1)c1ccccc1)c1ccccc1` gave FMDV inh -18.6%, RE007 growth inh -11.3%, Tb PYK inh 0.8% and HCMV inh -4.0.
Screening Cc1c(Cl)cccc1NC(=S)NCc1ccco1 returned FMDV inh 29.1%, RE007 growth inh -5.8%, FBPA Giardia inh 0.1%, Sm TGR inh inconclusive, Tb PYK inh -4.8% and HCMV inh inconclusive.
For CCOC(=O)C(NC(=O)CC)(Nc1sc(C)c(CC)c1C#N)C(F)(F)F (stereo not given) the results were FMDV inh -5.5%, RE007 growth inh 6.1%, FBPA Giardia inh -0.1%, Sm TGR inh 50.1µM*, Tb PYK inh 0.9% and HCMV inh inconclusive.
Screening Cc1ccc(NS(=O)(=O)c2cccc(C(=O)NC3CCN(Cc4ccccc4)CC3)c2)cc1 returned FMDV inh -28.3%, RE007 growth inh 10.3%, Tb PYK inh 2.4% and HCMV inh inconclusive.
Screening COc1ccc(C)cc1Nc1cc(C)nc(C)n1 returned FMDV inh -19.7%, Sm TGR inh -1.8%, Tb PYK inh 5.9% and HCMV inh 4.7.
For Cn1cccc1C(=O)N1CCC2(CCCN(C(c3ccccc3)c3ccccc3)C2)CC1 the results were FMDV inh -20.8%, FBPA Giardia inh -0.3% and Tb PYK inh 0.0%.
CC1=C(c2ccc(C(C)C)cc2)S(=O)(=O)NC1=NCc1ccc(OC(C)C)cc1 was read as FMDV inh 0.0%, Sm TGR inh 38.1%, Tb PYK inh -1.2% and HCMV inh 5.3.
COc1cccc(N(C(=O)Cn2nnc(-c3ccc(C)cc3)n2)C(C(=O)NC(C)(C)C)c2c[nH]c3ccccc23)c1 (stereo not given) was read as FMDV inh 12.3%, RE007 growth inh 0.7%, FBPA Giardia inh -9.3%, Sm TGR inh 1.2%, Tb PYK inh 3.7% and HCMV inh -65.9*.
`CNc1cc(C)nc(-n2nc(C)cc2C)n1` gave FMDV inh 19.2%, RE007 growth inh 0.8%, FBPA Giardia inh 9.7%, Sm TGR inh 8.9%, Tb PYK inh -4.8% and HCMV inh inconclusive.
Screening O=C(CCCN1C(=O)/C(=C/c2ccccc2Cl)SC1=S)NNC(=O)c1ccc(Cl)cc1 returned FMDV inh 7.94µM*, RE007 growth inh 6.5%, FBPA Giardia inh 6.3%, Sm TGR inh -0.1%, Tb PYK inh 1.7% and HCMV inh -74.5*.
`Cc1ccc(C)c(N2CCN(C(=O)C3CCN(S(=O)(=O)c4cn(C)cn4)CC3)CC2)c1` gave FMDV inh 0.4%, Sm TGR inh 0.2%, Tb PYK inh -3.7% and HCMV inh -20.2.
Screening O=C(NCC1(N2CCCCC2)CCCC1)c1cnn(-c2nccc(-c3cccs3)n2)c1C1CC1 returned FMDV inh -7.9%.
Screening OC[C@H](S)CS returned Tb PYK inh -0.8%.
For CCOc1ccc(CCNC(=O)CCc2c(C)nc3c4c(C)cc(C)nc4nn3c2C)cc1 the results were FMDV inh -9.3%, Sm TGR inh -9.2%, Tb PYK inh 10.8% and HCMV inh 79.6.
Screening CCOc1cc(CNc2ccc3c(c2)OCCO3)cc(Br)c1OCC(N)=O returned RE007 growth inh -3.7%, FBPA Giardia inh -3.7%, Sm TGR inh 0.0%, Tb PYK inh -12.6% and HCMV inh -33.0.
Oc1ccc(O)c(-c2cnns2)c1 was read as FMDV inh inconclusive, RE007 growth inh 0.4%, FBPA Giardia inh -3.4%, Sm TGR inh 79.4µM*, Tb PYK inh -4.7% and HCMV inh inconclusive.
CC1CC(C)(C)Nc2ccc(N=O)cc21 (stereo not given) was read as FMDV inh inconclusive, RE007 growth inh -27.1%, FBPA Giardia inh inconclusive, Sm TGR inh 14.1µM*, Tb PYK inh -2.6% and HCMV inh -60.0*.
O=C1N/C(=N\N=C\c2ccccn2)SC1Cc1cccc(SC(F)F)c1 (stereo not given) was read as FMDV inh -16.7%, RE007 growth inh 20.4%, FBPA Giardia inh 6.0%, Sm TGR inh 5.1%, Tb PYK inh 5.1% and HCMV inh -98.7*.
For O=C(CCl)NC(Cc1ccccc1)c1ccccc1 (stereo not given) the results were FMDV inh inconclusive, RE007 growth inh 15.2%, FBPA Giardia inh -0.8%, Sm TGR inh 22.4µM*, Tb PYK inh -5.6% and HCMV inh -21.8.
For COc1ccc(C(=O)NCC2Cc3cccc(-c4ccc(S(C)(=O)=O)cc4)c3O2)c(OC)n1 (stereo not given) the results were FMDV inh -15.0%.
Cc1ccc(/C=N/NC(=O)c2c(-c3ccccc3)noc2C)c(O)c1 was read as Sm TGR inh -19.7% and HCMV inh -110.0*.
